Measured values from PubChem BioAssay (NCATS).
Records with an inconclusive call do not appear. Values without a mark were called inactive. Active and inactive are the calls of the source. Calls come from the whole dose curve; as a rule, active = well fitted cell-killing curve with a large enough effect; inconclusive = small, poorly fitted or top-dose-only effect, or effect the other way; inactive = no such curve, though single readings can be large or run the other way.

What was measured:
[1] = Quantitative High-Throughput drug screen in 47 multiple myeloma cell lines against the NCATS MIPE library collection: OCIMY7_PLB cell viability assay (AID 1918987); conditions: OCI-MY7 myeloma viability, CellTiter-Glo ATP, 48 h; viability (% of DMSO): at 45.8 µM (top of the series); note: nearly all actives have a fitted effect of over 65% in size
In short: (§1)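 500 cells/well per myeloma line exposed to pinned MIPE 4.0 compounds for 48 h at 37 °C, 5% CO2. Viability read as ATP by CellTiter-Glo luminescence, normalised to DMSO-only (100%) and media-only (0%) wells.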

[2] = Quantitative High-Throughput drug screen in 47 multiple myeloma cell lines against the NCATS MIPE library collection: OCIMY5_PLB cell viability assay (AID 1918988); note: nearly all actives have a fitted effect of over 65% in size
In short: as §1

[3] = Quantitative High-Throughput drug screen in 47 multiple myeloma cell lines against the NCATS MIPE library collection: OPM1_PLB cell viability assay (AID 1918989); note: nearly all actives have a fitted effect of over 40% in size
In short: as §1

[4] = Quantitative High-Throughput drug screen in 47 multiple myeloma cell lines against the NCATS MIPE library collection: SKMM1_PLB cell viability assay (AID 1919863); conditions: SKMM1 myeloma viability, CellTiter-Glo ATP, 48 h; viability: hits give low values; note: nearly all actives have a fitted effect of over 35% in size
In short: as §1

[5] = Quantitative High-Throughput drug screen in 47 multiple myeloma cell lines against the NCATS MIPE library collection: U266_ATCC cell viability assay (AID 1919864); note: nearly all actives have a fitted effect of over 35% in size
In short: as §1

[6] = Quantitative High-Throughput drug screen in 47 multiple myeloma cell lines against the NCATS MIPE library collection: XG1_PLB cell viability assay (AID 1919866); note: nearly all actives have a fitted effect of over 35% in size
In short: as §1

[7] = Quantitative High-Throughput drug screen in 47 multiple myeloma cell lines against the NCATS MIPE library collection: XG6_PLB cell viability assay (AID 1919865); note: nearly all actives have a fitted effect of over 40% in size
In short: as §1

[8] = Quantitative High-Throughput drug screen in 47 multiple myeloma cell lines against the NCATS MIPE library collection: VP6_DJ cell viability assay (AID 1919867); note: nearly all actives have a fitted effect of over 40% in size
In short: as §1

[9] = Quantitative High-Throughput drug screen in 47 multiple myeloma cell lines against the NCATS MIPE library collection: PE2_PLB cell viability assay (AID 1919869); note: nearly all actives have a fitted effect of over 35% in size
In short: as §1

[10] = Quantitative High-Throughput drug screen in 47 multiple myeloma cell lines against the NCATS MIPE library collection: UTMC2_PLB cell viability assay (AID 1919868); conditions: CellTiter-Glo ATP luminescence, 48 h; viability (% of DMSO control): at 45.8 µM (top of the series); note: nearly all actives have a fitted effect of over 55% in size
In short: as §1
Potency is the fitted concentration of half-maximal effect.

Structure (SMILES)	Potency [1]	Potency [2]	Potency [3]	viability [4]	Potency [5]	Potency [6]	Potency [4]	Potency [7]	Potency [8]	Potency [9]	Potency [10]
CNc1nc(Nc2ccc(C(=O)N3CCOCC3)cc2OC)ncc1Cl	inactive	14.8 µM (active)	inactive	112%	inactive	16.6 µM (active)	–	–	–	–	–
C=C1c2cccc(O)c2C(O)=C2C(=O)[C@@]3(O)C(O)=C(C(N)=O)C(=O)[C@@H](N(C)C)[C@@H]3[C@@H](O)[C@H]12	9.35 µM (active)	18.7 µM (active)	23.5 µM (active)	–	–	–	–	–	–	–	–
COc1ccc(-c2oc3c(CC=C(C)C)c(O)cc(O)c3c(=O)c2O)cc1	5.9 µM (active)	14.8 µM (active)	inactive	–	16.6 µM (active)	–	20.9 µM (active)	6.62 µM (active)	5.26 µM (active)	inactive	–
COc1c(C)c2c(c(O)c1CC=C(C)CCC(=O)O)C(=O)OC2	4.69 µM (active)	7.43 µM (active)	11.8 µM (active)	–	8.33 µM (active)	–	5.26 µM (active)	3.32 µM (active)	5.9 µM (active)	3.32 µM (active)	–
Fc1ccc(C(c2ccc(F)cc2)N2CCN(CC=Cc3ccccc3)CC2)cc1	13.2 µM (active)	14.8 µM (active)	inactive	107%	inactive	9.35 µM (active)	–	7.43 µM (active)	8.33 µM (active)	5.26 µM (active)	inactive
O=c1[nH]nc(OCCCc2ccc(Cl)cc2)c(NCc2cccnc2)c1Br	7.43 µM (active)	18.7 µM (active)	4.69 µM (active)	–	7.43 µM (active)	9.35 µM (active)	18.7 µM (active)	2.96 µM (active)	9.35 µM (active)	9.35 µM (active)	–
CN(C)CCOc1ccc(C(=C(CCCl)c2ccccc2)c2ccccc2)cc1	5.9 µM (active)	26.4 µM (active)	7.43 µM (active)	–	–	2.96 µM (active)	23.5 µM (active)	–	inactive	–	inactive
FC(F)(F)c1ccc(C=Cc2nc(COc3ccc(CCCCn4ccnn4)cc3)co2)cc1	0.132 µM (active)	0.0166 µM (active)	0.187 µM (active)	–	–	–	–	–	–	–	–
CC(=O)Nc1cccc(-n2c(=O)n(C3CC3)c(=O)c3c(Nc4ccc(I)cc4F)n(C)c(=O)c(C)c32)c1	0.0132 µM (active)	inactive	0.296 µM (active)	–	1.48 µM (active)	0.0418 µM (active)	3.72 µM (active)	0.332 µM (active)	inactive	0.296 µM (active)	–
O=c1[nH]c(=O)n([C@H]2C[C@@H](O)[C@@H](CO)O2)cc1C(F)(F)F	7.43 µM (active)	14.8 µM (active)	inactive	–	inactive	–	5.9 µM (active)	1.87 µM (active)	–	10.5 µM (active)	–
CN1CCc2c(n(Cc3ccc(C(=O)NO)cc3)c3ccccc23)C1	4.18 µM (active)	16.6 µM (active)	16.6 µM (active)	–	26.4 µM (active)	–	5.9 µM (active)	14.8 µM (active)	13.2 µM (active)	20.9 µM (active)	–
NC(=O)c1noc([C@H](CCCC2CCCCC2)CC(=O)NO)n1	3.32 µM (active)	16.6 µM (active)	23.5 µM (active)	–	20.9 µM (active)	16.6 µM (active)	13.2 µM (active)	23.5 µM (active)	–	18.7 µM (active)	–
Cc1ccccc1-n1c(Cn2nc(-c3cccc(O)c3)c3c(N)ncnc32)nc2cccc(C)c2c1=O	2.96 µM (active)	10.5 µM (active)	2.35 µM (active)	–	–	2.09 µM (active)	8.33 µM (active)	0.935 µM (active)	1.05 µM (active)	2.35 µM (active)	4.18 µM (active)
COc1cc2ncnc(Nc3cc(Br)c(O)c(Br)c3)c2cc1OC	0.0042 µM (active)	0.0023 µM (active)	2.35 µM (active)	–	–	0.0074 µM (active)	0.0469 µM (active)	0.0047 µM (active)	0.0148 µM (active)	0.0833 µM (active)	0.526 µM (active)
COc1c(C)c2c(c(O)c1CC=C(C)CCC(=O)OCCN1CCOCC1)C(=O)OC2	3.72 µM (active)	5.26 µM (active)	8.33 µM (active)	–	8.33 µM (active)	–	4.18 µM (active)	–	–	4.18 µM (active)	–
CC(C)(CO)[C@@H](O)C(=O)NCCC(=O)O	inactive	inactive	inactive	102%	–	inactive	–	20.9 µM (active)	–	inactive	–

Structure (SMILES)	Potency [1]	Potency [2]	Potency [3]	viability [4]	Potency [5]	Potency [6]	Potency [4]	Potency [7]	Potency [8]	Potency [9]	Potency [10]
CO[C@@H]1C(N(C)C(=O)c2ccccc2)C[C@H]2O[C@]1(C)n1c3ccccc3c3c4c(c5c6ccccc6n2c5c31)C(=O)NC4=O (stereo partly drawn)	0.935 µM (active)	5.26 µM (active)	4.18 µM (active)	–	13.2 µM (active)	–	11.8 µM (active)	–	–	3.72 µM (active)	2.64 µM (active)
Cc1cnc(Nc2cccc(CN3CCOCC3)c2)nc1Nc1cccc(S(=O)(=O)NC(C)(C)C)c1	1.05 µM (active)	3.72 µM (active)	1.48 µM (active)	–	inactive	1.05 µM (active)	7.43 µM (active)	1.18 µM (active)	2.96 µM (active)	1.87 µM (active)	–
OC[C@H]1O[C@@H](O[C@H]2[C@@H](O)[C@@](O)(CO)O[C@@H]2CO)[C@H](O)[C@@H](O)[C@@H]1O	inactive	inactive	inactive	96.6%	inactive	3.72 µM (active)	–	inactive	–	–	inactive
CN(C(Cc1ccc(OS(=O)(=O)c2cccc3cnccc23)cc1)C(=O)N1CCN(c2ccccc2)CC1)S(=O)(=O)c1cccc2cnccc12 (stereo not drawn)	4.69 µM (active)	13.2 µM (active)	3.72 µM (active)	–	13.2 µM (active)	–	9.35 µM (active)	13.2 µM (active)	3.72 µM (active)	–	6.62 µM (active)
CC[C@H](C)C(=O)O[C@H]1C[C@H](O)C=C2C=C[C@H](C)[C@H](CC[C@@H](O)C[C@@H](O)CC(=O)O)[C@H]21	inactive	inactive	inactive	102%	inactive	–	–	inactive	–	inactive	inactive
CC1(C)CC(=O)c2c(C(F)(F)F)nn(-c3ccc(C(N)=O)c(NC4CCC(O)CC4)c3)c2C1 (stereo not drawn)	0.0662 µM (active)	0.118 µM (active)	0.105 µM (active)	–	0.0935 µM (active)	–	0.187 µM (active)	–	–	0.118 µM (active)	–
COC(=O)Nc1ccc(-c2nc(N3CCOCC3)c3cnn(C4CCN(C(=O)OC)CC4)c3n2)cc1	0.0235 µM (active)	1.18 µM (active)	0.372 µM (active)	–	1.32 µM (active)	0.296 µM (active)	11.8 µM (active)	–	0.148 µM (active)	0.332 µM (active)	0.059 µM (active)
Oc1cc(O)cc(C=Cc2ccc(O)c(O)c2)c1	5.26 µM (active)	20.9 µM (active)	16.6 µM (active)	–	–	8.33 µM (active)	23.5 µM (active)	5.26 µM (active)	10.5 µM (active)	4.18 µM (active)	–
O=C(c1ccc(F)c(F)c1Nc1ccc(I)cc1F)N1CC(O)([C@H]2CCCCN2)C1	inactive	18.7 µM (active)	11.8 µM (active)	–	23.5 µM (active)	16.6 µM (active)	16.6 µM (active)	18.7 µM (active)	9.35 µM (active)	7.43 µM (active)	–
CN(C)CCN(C)C(=O)c1ccc(NC(=O)Nc2ccc(-c3nc(N4CCOCC4)c4ccn(CC(F)(F)F)c4n3)cc2)cc1	3.32 µM (active)	0.418 µM (active)	0.0093 µM (active)	–	–	–	0.209 µM (active)	–	0.0469 µM (active)	0.0074 µM (active)	0.0074 µM (active)
CC[C@H](CC#N)OC(=O)N[C@@H](C)c1cccc(NC(=O)Nc2ccc(-c3cnco3)c(OC)c2)c1	3.72 µM (active)	3.72 µM (active)	13.2 µM (active)	–	1.48 µM (active)	–	1.18 µM (active)	2.96 µM (active)	1.32 µM (active)	4.18 µM (active)	–
O=C(Nc1cccc(Cl)c1)Nc1ncc(CCNc2ncnc3ccsc23)s1	0.264 µM (active)	0.833 µM (active)	6.62 µM (active)	–	16.6 µM (active)	1.32 µM (active)	3.32 µM (active)	4.18 µM (active)	–	4.18 µM (active)	–
OC(c1cc(C(F)(F)F)nc2c(C(F)(F)F)cccc12)C1CCCCN1 (stereo not drawn)	10.5 µM (active)	14.8 µM (active)	18.7 µM (active)	–	26.4 µM (active)	14.8 µM (active)	23.5 µM (active)	26.4 µM (active)	14.8 µM (active)	23.5 µM (active)	20.9 µM (active)
CCNC(=O)Nc1ccc(Oc2ncnc(N)c2C=NOC)cc1Cl	2.64 µM (active)	14.8 µM (active)	inactive	–	–	2.96 µM (active)	11.8 µM (active)	4.18 µM (active)	3.72 µM (active)	–	–
CCC(C)SSc1ncc[nH]1 (stereo not drawn)	3.72 µM (active)	5.26 µM (active)	3.72 µM (active)	–	4.69 µM (active)	5.26 µM (active)	11.8 µM (active)	7.43 µM (active)	13.2 µM (active)	3.72 µM (active)	8.33 µM (active)
Cc1ccc(NC(=O)c2ccc(CN3CCN(C)CC3)cc2)cc1Nc1nc(-c2cccnc2)cs1	14.8 µM (active)	23.5 µM (active)	9.35 µM (active)	–	23.5 µM (active)	13.2 µM (active)	23.5 µM (active)	7.43 µM (active)	8.33 µM (active)	11.8 µM (active)	–
